According to PubChem BioAssay AID589 (National Center for Advancing Translational Sciences (NCATS), 2007):
The campaign covered roughly 59,000 compounds. About 6,200 (11%) were called active. Inconclusive results (about 9%) are left out. No stated cut-off is given here; in the data, active means max dye-equivalent concentration above about 10 nM; inconclusive means mostly about 1.1 nM to 9.6 nM; inactive means weaker than that. The list comes from a sample in which actives are over-represented; it also holds similar structures and randomly drawn compounds. The source holds several records for some structures; these can differ, active in one and inactive in another.

Assay: qHTS Assay for Spectroscopic Profiling in 4-MU Spectral Region
Conditions: compound autofluorescence, 340/450 nm, 4-MU equivalents; stronger effect = higher value
Excerpt: NIH Molecular Libraries Screening Centers Network [MLSCN] NIH Chemical Genomics Center [NCGC] […] Occasionally, the artifactual effect may originate from the compounds own spectral or other biophysical properties which generally tend to track its assay concentration. Pre-screening/profiling the library with respect to the compounds spectral properties should help one exclude false positives early on. While the most informative fluorescent profiling data set is obtained by performing a full excitation and emission scan of each well by using a monochromator-based plate reader, such an approach is practical only on a very limited scale as scanning each well requires long time. An alternative approach, applied here, is to perform plate reader scans using selected excitation and emission wavelength pairs to generate a multidimensional relational database that correlates compound concentration and the respective relative fluorescence intensity at a given wavelength set. A standard curve of 4-methylumbelliferone (4-MU) present on each plate as six-point concentration series, was used to compute a normalized fluorescence response, termed dye-equivalent concentration, for each compound at each concentration.
NCGC Assay Protocol Summary: Buffer: 100 mM Tris buffer, pH 8.0 Dye standard plate: The wells in columns 1 through 4 of a Kalypsys polypropylene 1536-well compound plate were filled with standard solutions of fluorophore corresponding to the spectral region of interest. Solutions of 4-MU were placed in the following wells: A1, B1: 3 mM, A2, B2: 300 uM, A3, B3: 30 uM, A4, B4: zero (DMSO), C1, D1: 3 uM, C2, D2: 900 nM, C3, D3: 300 nM, C4, D4: zero (DMSO). Assay Steps: Six uL of buffer were dispensed to 1536-well Greiner black plates. Compounds and dye standards (23 nL) were transferred via Kalypsys PinTool. The plates were incubated for 15 min at room temperature, and then read on ViewLux (Perkin-Elmer) High-throughput CCD imager using 340 nm and 450 nm excitation and emission filter set. Keywords: NIH Roadmap, MLSCN, MLI, MLSMR, qHTS, NCGC, Fluorescent Profiling, 4MU, 4-MU
For `CCN1C[C@@]2(COC)CC[C@H](OC)[C@]34[C@@H]1[C@]1(OCO[C@@]15C[C@@H](OC)C1C[C@H]3[C@H]5[C@@H]1OC)[C@H](O)[C@@H]24`, the max dye-equivalent concentration was “inactive”. For `NCC[Se][Se]CCN`, the max dye-equivalent concentration was “inactive”. With `CC(=O)NBr` the max dye-equivalent concentration was “inactive”. For `O=C(O)C(=O)Cc1ccc2c(c1)OCO2`, the max dye-equivalent concentration was “inactive”. With `CSC1=NP(=S)(SC)N(C)c2nc3n(c21)CCC3` (stereo unspecified) the max dye-equivalent concentration was 22 nM (active). With `Cc1cccc(-n2c(C)nc3cc(C(=O)N4CCC5(CC4)OCCO5)ccc32)c1` the max dye-equivalent concentration was “inactive”. With `CC[C@]1(O)C(=O)OCc2c1cc1n(c2=O)Cc2cc3ccccc3nc2-1` the max dye-equivalent concentration was 2300 nM (active). In the case of `c1csc(CN2CC3(CCNCC3)C2)n1`, the max dye-equivalent concentration is reported as “inactive”. With `c1ccc2c(c1)[I+]c1ccccc1-2` the max dye-equivalent concentration was “inactive”. For `COc1cc(C[C@H](C)N)c(OC)cc1I`, the max dye-equivalent concentration was “inactive”. With `CC(=O)O[C@H]1CC[C@@]2(C)[C@@H](CC[C@H]3[C@H]2CC(=O)[C@]2(C)[C@@H]3C[C@@H](N3CC3)[C@H]2C(C)=O)C1` the max dye-equivalent concentration was “inactive”. With `O=C(c1cc(-c2ccncc2)nc2ccccc12)N1CCC2(CC1)OCCO2` the max dye-equivalent concentration was “inactive”. In the case of `CC(C)CCC1(CCN)C(=O)NC(=O)NC1=O`, the max dye-equivalent concentration is reported as “inactive”. With `N[C@H](C(=O)O)c1cc(=O)[nH]o1` the max dye-equivalent concentration was “inactive”. For `CC(=O)c1c(O)c(C)c(O)c(Cc2c(O)c3c(c(C(=O)/C=C\c4ccccc4)c2O)OC(C)(C)C=C3)c1O`, the max dye-equivalent concentration was “inactive”. In the case of `O=C(Nc1cccc(F)c1)N1CC[C@@]2(CCCN(C(=O)Oc3ccccc3)C2)C1`, the max dye-equivalent concentration is reported as “inactive”. For `CS(=N)(=O)CC[C@H](N)P(=O)(O)O` (stereo partly specified), the max dye-equivalent concentration was “inactive”. For `Cc1ccc(S(=O)(=O)O[C@H]2CN3CCC2CC3)cc1`, the max dye-equivalent concentration was “inactive”. In the case of `C/C(CCc1c[nH]c2ccccc12)=N\O`, the max dye-equivalent concentration is reported as 13 nM (active). In the case of `C[N+]1(C)C2CC(OC(=O)C(CO)c3ccccc3)CC1[C@@H]1O[C@H]21` (stereo partly specified), the max dye-equivalent concentration is reported as “inactive”. With `COC(=O)C(O)(c1ccc(NC(=O)c2ccco2)c(OC)c1)C(F)(F)F` (stereo unspecified) the max dye-equivalent concentration was “inactive”. In the case of `COc1ccc(C2NCc3ccc4c(c3-n3cccc32)OCO4)cc1OC` (stereo unspecified), the max dye-equivalent concentration is reported as “inactive”. In the case of `CC(C)(O)[C@H]1[C@H]2OC(=O)[C@@H]1[C@]1(O)C[C@H]3O[C@]34C(=O)O[C@H]2[C@]14C`, the max dye-equivalent concentration is reported as “inactive”. In the case of `c1csc(CN2CCCC3(CCNCC3)C2)n1`, the max dye-equivalent concentration is reported as “inactive”. In the case of `C[C@H](Br)C(=O)N[C@H](CO)C(=O)O`, the max dye-equivalent concentration is reported as “inactive”. In the case of `CCNC[C@H](O)c1cccc(O)c1`, the max dye-equivalent concentration is reported as “inactive”. With `CCN1c2nc3c(C)cccn3c(=O)c2CC2(C(=O)N(C)C(=O)N(C)C2=O)C1C` (stereo unspecified) the max dye-equivalent concentration was 29 nM (active). In the case of `NC(=O)c1ccc(OC[C@H](O)CN2CC=C(c3ccc(F)cc3)CC2)cc1`, the max dye-equivalent concentration is reported as “inactive”. For `CC(C)(O)/C=C\C(=O)[C@](C)(O)[C@H]1[C@H](O)C[C@]2(C)[C@@H]3CC=C4[C@@H](C=C(O)C(=O)C4(C)C)[C@]3(C)C(=O)C[C@@]12C`, the max dye-equivalent concentration was “inactive”. For `O=C1C2CCN(CC2)C1(CO)CO`, the max dye-equivalent concentration was “inactive”. For `NCCc1c[nH]c2ccc(O)cc12`, the max dye-equivalent concentration was “inactive”. With `CC[C@@](O)(C(=O)O)c1cc2n(c(=O)c1CO)Cc1cc3ccccc3nc1-2` the max dye-equivalent concentration was 840 nM (active). For `O=C(c1cc2nc(-c3ccccc3)cc(-c3ccccc3)n2n1)N1CCC2(CC1)OCCO2`, the max dye-equivalent concentration was 64 nM (active). In the case of `CCN(CC)CCn1ncc2c(N)ncnc21`, the max dye-equivalent concentration is reported as “inactive”. In the case of `CN1[C@@H]2CC[C@H]1CC(OC(=O)c1cc(Cl)cc(Cl)c1)C2` (stereo partly specified), the max dye-equivalent concentration is reported as “inactive”. With `CCOC(=O)c1c(-c2ccccc2)oc2ccc(OC(=O)N(C)C)cc12` the max dye-equivalent concentration was 50 nM (active). In the case of `C[C@@]12CC[C@H](O)C[C@@H]1CC[C@@H]1[C@@H]2CC[C@@]2(C)[C@@H](C3=CC(=O)OC3)[C@H](O)C[C@]12O`, the max dye-equivalent concentration is reported as “inactive”. With `CCOC(=O)c1c(N)n(Cc2ccccc2)c2nc3ccccc3nc12` the max dye-equivalent concentration was 1100 nM (active). With `C[C@]12CC[C@H](O)C[C@@H]1CC[C@H]1[C@H]2CC[C@]2(C)C(=O)CC[C@@H]12` the max dye-equivalent concentration was 69 nM (active) and the outcome was “inactive”. For `CCN1C[C@]2(C)CC[C@H](O)[C@@]34[C@@H]5CC6[C@@H](OC)C[C@@](O)([C@@H]5[C@@H]6O)[C@H](C[C@@H]23)[C@H]14`, the max dye-equivalent concentration was “inactive”. With `CN1CCN(C(=O)O[C@@H]2c3nccnc3C(=O)N2c2ccc(Cl)cn2)CC1` the max dye-equivalent concentration was “inactive”. In the case of `NCCc1ccc(S(=O)(=O)F)cc1`, the max dye-equivalent concentration is reported as “inactive”. With `CC1=CC(=O)C2=C(C)C[C@H](O)[C@@H]3[C@@H](OC(=O)[C@H]3C)[C@H]12` the max dye-equivalent concentration was “inactive”. For `C[C@@]12CC[C@H]3[C@@H](CC[C@]4(O)C[C@H](O)CC[C@@]34C=O)[C@]1(O)CC[C@@H]2C1=CC(=O)OC1`, the max dye-equivalent concentration was “inactive”. For `c1ccc(N2CC[C@@]3(CCCNC3)C2)nc1`, the max dye-equivalent concentration was “inactive”. In the case of `c1ccc(CN2CC[C@@]3(CCCNC3)C2)cc1`, the max dye-equivalent concentration is reported as 11 nM (active). In the case of `C[C@H]1CC[C@@]2(NC1)O[C@@H]1C[C@H]3[C@@H]4CC=C5C[C@@H](O)CC[C@]5(C)[C@@H]4CC[C@]3(C)[C@@H]1[C@@H]2C`, the max dye-equivalent concentration is reported as “inactive”. For `NC[C@H](O)c1ccc(O)cc1`, the max dye-equivalent concentration was “inactive”. In the case of `C=CCN1C(=O)C2(C(C(=O)OCC)=C(N)Oc3c2c(=O)oc2ccccc32)c2ccccc21` (stereo unspecified), the max dye-equivalent concentration is reported as “inactive”. In the case of `C[C@]12CC[C@H](O)CC1=CC[C@@H]1[C@H]2CC[C@]2(C)C(=O)CC[C@H]12`, the max dye-equivalent concentration is reported as “inactive”.
